# Reference: PubChem BioAssay (NCATS)
# Inconclusive results are not listed. Active and inactive are the calls of the source. The call rests on the fitted dose curve; in most records, active means well fitted cell-killing curve with a large enough effect; inconclusive means small, poorly fitted or top-dose-only effect; inactive means flat fitted curve, though single readings scatter.
# Assay: Cell Viability - LYMP2-015 (AID 971);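 further: cells exposed to compound for 24 h; 0% = DMSO only and full effect = 92 µM tetraoctylammonium bromide; nearly all actives have a fitted effect of over 55% in size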
# Settings: LYMP2-015 lymphoblastoid cell viability; series mostly up to 92.2 µM; activity change, negative = lower viability: at the top concentration
# Text: NIH Chemical Genomics Center [NCGC]
# NIH Molecular Libraries Screening Centers Network [MLSCN]
# National Institutes of Environmental Health Sciences [NIEHS]
# National Toxicology Program [NTP]
# We have developed a 1536-well cell-based assay for quantitative high throughput screening (qHTS) against a number of cell lines to determine in vitro cytotoxicity of small molecules. This particular assay uses a human lymphoblastoid cell line (LYMP2-015) purchased from Coriell Institute for Medical Research.
# NCGC Assay Protocol Summary:
# The CellTiter-Glo luminescent cell viability assay (Promega) is a homogeneous method to measure the number of viable cells in culture. The end point readout of this assay is based on quantitation of intracellular ATP, an indicator of metabolic activity, using the luciferase reaction. Luciferase catalyzes the oxidation of beetle Luciferin to oxyluciferin and light in the presence of ATP. The luminescent signal is proportional to amount of ATP present.
# Using the CellTiter-Glo luminescent cell viability assay, the amount of cellular ATP was measured in the lymphoblastoid cell line with complete culture medium following compound treatment for 24 hours. The assay was performed in opaque white Kalypsys 1536-well plates. In the screen, tetraoctylammonium bromide was used as positive control. Library compounds were measured for their ability to cause acute toxicity in the cell line, as reflected by a decrease in intracellular ATP levels, in a concentration-dependent manner. […] AC50 values were determined from concentration-response data modeled with the standard Hill equation.
# qHTS protocol for CellTiter Glo lymphoblastoid cellular assay
# [Step] [Parameter] [Value] [Description]
# 1. Reagent; 5 uL; 2500 lymphoblastoid cells/well
# 2. Time; 5 hr; 37 C incubation
# 4. Controls; 23 nL; Tetraoctylammonium bromide 6.4pM to 92 uM
# 5. Time; 24 hr; 37 C incubation
# 6. Reagent; 5 uL; CellTiter Glo reagent
# 7. Time; 30 min; Room Temperature
# 8. Detection; Luminescence; Viewlux plate reader
# Keywords: cell viability, cytotoxicity, lymphoblastoid cell line, luminescence, NTPHTS, NTPHTS_NCGC, NIEHS, DSSTox, MLSMR, MLSCN, NIH Roadmap, qHTS, NCGC
row,Compound,"activity change, negative = lower viability"
1,Cc1ccc(N(C)C)cc1,2.67% (inactive)
2,Cc1ccc([N+](=O)[O-])c(N)c1,-4.88% (inactive)
3,OCCO,0.749% (inactive)
4,O=C1C=CCCC1,-12.6% (inactive)
5,CCOC(=O)OCC,-2.67% (inactive)
6,COc1ccc(OC)cc1,7.15% (inactive)
7,CCCC(Cl)CCCC(Cl)CCC(Cl)CCC(Cl)CCC(Cl)CCCC(Cl)CCC (stereo not given),-1.59% (inactive)
8,CCNc1ccccc1,-8.99% (inactive)
9,NC(=O)CCCCC(N)=O,4.69% (inactive)
10,CC(=O)Nc1ccc(N)cc1,-19.3% (inactive)
11,Nc1ccc(Cl)cc1[N+](=O)[O-],-1.16% (inactive)
12,CN(C)CCCCl,1.62% (inactive)
13,CCOC(C)(C)C,5.15% (inactive)
14,Cc1ccc(C#N)cc1,2.51% (inactive)
15,NC(=O)c1ccccc1[N+](=O)[O-],2.65% (inactive)
16,Nc1cccc2c(=O)[nH][nH]c(=O)c12,1.84% (inactive)
17,BrC(Br)C(Br)Br,2.39% (inactive)
18,C/C=C1\CC2C=CC1C2 (stereo not given),-8.12% (inactive)
19,O=C1OC(=O)c2c(Br)c(Br)c(Br)c(Br)c21,3.86% (inactive)
20,FC(F)(F)c1cccc(Cl)c1,2.93% (inactive)

row,Compound,"activity change, negative = lower viability"
1,CCCCC(CC)CNCC(CC)CCCC (stereo not given),3.4% (inactive)
2,Nc1cccc([N+](=O)[O-])c1,-7.04% (inactive)
3,O=C(O)c1cc(Cl)cc(Cl)c1,-11% (inactive)
4,Cc1cc(C)c(N)cc1C,-1.27% (inactive)
5,CCOc1cc(OCC)c(C(C)=O)cc1OCC,-3.47% (inactive)
6,O=C(O)/C=C/C(=O)O,-2.25% (inactive)
7,Cc1ccccc1C(=O)O,5.68% (inactive)
8,CCCC=O,-17.7% (inactive)
9,CC(=O)OCc1ccco1,-6.54% (inactive)
10,CCc1ccccc1,1.27% (inactive)
11,c1ccc(Nc2ccccc2)cc1,-5.48% (inactive)
12,Nc1cccc(S(=O)(=O)O)c1,-6.53% (inactive)
13,CCCCC(CC)C(=O)O (stereo not given),-4.89% (inactive)
14,CCN(Cc1ccccc1)c1ccccc1,16.4% (inactive)
15,CNC(=O)N(c1ccccc1)c1ccccc1,-1.99% (inactive)
16,CC(=O)Nc1ccc(C)cc1,-13.1% (inactive)
17,O=[N+]([O-])c1cccc(C(F)(F)F)c1,-12.7% (inactive)
18,Nc1cc(Cl)c([N+](=O)[O-])cc1O,-14.8% (inactive)
19,CCCCCO,-13.9% (inactive)
20,Cc1cccc(C)c1,-9.17% (inactive)
